Measurements reported in the supplement of paper PMC9897528.

Test system: Scedosporium aurantiacum CBS 136046
Assay: growth inhibition relative to DMSO control (OD600); higher = more antifungal activity, active = 80 or more; extreme values may be limits of the assay
Details: 5 µM; 72 h; 37 °C
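Also: conidia screened in RPMI 1640 medium under 5% CO2, growth read by spectrophotometer, medium with 0.5% DMSO serving as the untreated reference.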

Growth inhibition, inactive:
NC(=O)c1nccn([C@@H]2O[C@H](CO)[C@@H](O)[C@H]2O)c1=O 2%
Nc1nc(O)c(Br)c(-c2cccc(Cl)c2)n1 4.65%
O=S(=O)(Nc1ccccc1)c1ccc(NC(=S)Nc2ccccc2)cc1 24.2%
CC[C@H](NC(=O)[C@H](C)NC)C(=O)N1C[C@@H](O)C[C@H]1Cc1c(-c2[nH]c3cc(F)ccc3c2C[C@@H]2C[C@H](O)CN2C(=O)[C@H](CC)NC(=O)[C@H](C)NC)[nH]c2cc(F)ccc12 6.5%
CC(=O)NC[C@H]1CN(c2ccc(N3CCSCC3)c(F)c2)C(=O)O1 29.2%
CCNC(=O)Nc1cn2c(-c3ncc(CC)cn3)cc(-c3cccnc3)cc2n1 0%
Cc1onc(-c2ccccc2)c1-c1ccc(S(N)(=O)=O)cc1 41.2%
O=C(N[C@H](CCS)C(=O)N[C@H](Cc1ccccc1)C(=O)O)c1cc2ccccc2[nH]1 23.5%
CCC(C)n1ncn(-c2ccc(N3CCN(c4ccc(OCC5COC(Cn6cncn6)(c6ccc(Cl)cc6Cl)O5)cc4)CC3)cc2)c1=O (stereo not drawn) 57.2%
O=C(NC(=O)N1CCCc2ccccc21)c1cccc(Cl)c1 5.71%
NC(=O)c1c(N)sc2c1CCCCC2 6.23%
CCOCc1nc2c(N)nc3ccccc3c2n1CC(C)(C)O 14.6%
O=C(/C(=C/c1ccc(Cl)cc1Cl)n1ccnc1)c1ccc(Cl)cc1 59.4%
Nc1ccc2oc(=O)ccc2c1I 8.52%
COc1ccc2c(c1OC)C(=O)OC2C1c2c(cc3c(c2OC)OCO3)CCN1C (stereo not drawn) 14.1%
CC(C)(C)c1cc(CCC(=O)N2CCC2)cc(C(C)(C)C)c1O 11.9%
O=[N+]([O-])c1ccc2c(CCc3c[nH]c4ccccc34)c[nH]c2c1 48.7%
O=C(NNC(=S)Nc1ccc(Cl)cc1)c1ccncc1 10.8%
Cc1ccccc1NC(=O)Nc1cccc([N+](=O)[O-])c1 12.4%
O=P(O)(O)C(CCCc1cccc(Oc2ccccc2)c1)S(=O)(=O)O (stereo not drawn) 2.84%
Nc1nc(NC2Cc3ccc(F)cc3C2)nc(N2CCCCC2)n1 (stereo not drawn) 45.3%
N=c1n(CCN2CCCCC2)c2ccccc2n1CC(O)COc1ccc(Cl)cc1Cl (stereo not drawn) 25.3%
Cc1ccc(NC(=O)c2ccc(CN3CCN(C)CC3)cc2)cc1Nc1nccc(-c2cccnc2)n1 17.6%
CC(C)=CCC/C(C)=C/CNCCNC1C2CC3CC(C2)CC1C3 (stereo not drawn) 61.4%
NC(=O)c1cnc2ccc(S(=O)(=O)c3ccccc3)cc2c1Nc1ccc(O)cc1 32.1%
O=c1oc2ccc(Br)cc2cc1CSc1ncc[nH]1 18.7%
O=C(O)c1ccccc1Sc1ncnc2sc3c(c12)CCC3 1.9%
Clc1cccc(-c2nnc(-c3ccccc3)o2)c1 1.29%
COc1ccccc1NC(=O)c1ccccc1Sc1ccc([N+](=O)[O-])cc1 22.6%
Cc1cc(CCOc2c(C)cc(-c3nnn(C)n3)cc2C)on1 3.61%
O[C@@](Cn1cnnn1)(c1ccc(F)cc1F)C(F)(F)c1ccc(-c2ccc(OCC(F)(F)F)cc2)cn1 47.1%
COc1ccc(SC(=O)N[C@H](CCC(=O)O)C(=O)O)cc1 24.2%
Cc1ncc([N+](=O)[O-])n1CC(C)O (stereo not drawn) 22.7%
O=C(NCc1ccc2c3c(cccc13)C(=O)N2)c1cccs1 17%
Cc1cc(C)n(O)c(=O)c1 0.961%
COc1ccc(C[C@@H](C)[C@@H](C)Cc2ccc(OC)c(OC)c2)cc1OC 8.67%
NC(=O)c1ccc(I)c([N+](=O)[O-])c1 13.9%
CN(C)c1[nH]c(=O)ncc1F 24.8%
